NALP1 inh = blocks the NALP1 inflammasome reconstituted in yeast. S. cerevisiae NALP1/ASC/caspase-1 growth, X-gal OD620, 72 h. hit rate 0.61% among 280,000. inhibition, % at 10 µM; in the data active = inhibition mostly above about 24%, no sharp cut-off; inactive = mostly below about 32%
TIM10 inh = growth inhibitors of TIM10 yeast strain; S. cerevisiae TIM10 strain growth, BacTiter-Glo luminescence, 24 h; inhibition, % at 10 µM; hit rate 1.4% among 330,000; AID 463195;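 active = inhibition of 40% or more at the single tested concentration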;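 also: wild-type TIM10 isogenic control strain grown at permissive 25 °C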
V-ATPase pHluor = regulators of yeast V-ATPase proton transport. hit rate 0.37% among 350,000. response, % at 10 µM. S. cerevisiae, pHLuorin cytosolic pH fluorescence; in the data active = response mostly above about 7.3%, no sharp cut-off; inactive = mostly below about 5.4%; also: actives read high
tim10-1 inh = growth inhibitors of tim10-1 mutant yeast. hit rate 2.2% among 330,000. inhibition, % at 20 µM. S. cerevisiae tim10-1 ts strain growth, BacTiter-Glo, 24 h. AID 463190;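 active = inhibition of at least 40%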;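 also: mutant grown at 25 °C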
NALP3 yeast inh = blocks the NALP3 inflammasome reconstituted in yeast; Yeast reconstituted NLRP3/ASC/caspase-1, beta-gal luminescence, 24 h; inhibition, % at 10 µM; hit rate 0.39% among 330,000; AID 2825;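 active = inhibition of 50% or more; inactive = inhibition below 50%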
tim23-1 inh = inhibits growth of tim23-1 mutant yeast; inhibition, % at 20 µM; S. cerevisiae tim23-1 growth, BacTiter-Glo luminescence, 24 h; hit rate 1.3% among 330,000;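 active = growth inhibition of the mutant yeast at or above 50%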;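 also: temperature-sensitive mutant grown at 25 °C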
V-ATPase pH SP = modulates yeast V-ATPase proton transport | shares compounds with V-ATPase pHluor | S. cerevisiae pHLuorin cytosolic pH | response, % at 10 µM | hit rate 2% among 980; in the data active = response above about 24%
A number is an active result; . = inactive; / = no result given; ! = not confirmed by another sample. The list is not random: actives were taken first. Their share in the collection is about 4.2%.

SMILES | NALP1 inh | TIM10 inh | V-ATPase pHluor | tim10-1 inh | NALP3 yeast inh | tim23-1 inh | V-ATPase pH SP
CCOC(=O)c1cccc(NC(=O)c2ccc(NC(=O)C3CCCO3)cc2)c1 (configuration not stated) | . | . | . | . | . | . | /
CCOC(=O)C1=C(C)NC(SCC(=O)OC)=C(C#N)C1c1ccc(C(=O)OC)cc1 (configuration not stated) | . | . | 9.9! | . | . | . | .
O=C(/C=C/c1cccc(F)c1)Nc1cc(S(=O)(=O)N2CCOCC2)ccc1N1CCCC1 | . | . | 6.5 | . | . | . | .
CCCCc1ccc(NC(=S)Nc2cccnc2)cc1 | . | . | . | . | . | . | /
O=C1CC(c2cccc([N+](=O)[O-])c2)c2cc3c(cc2N1)CCC3 (configuration not stated) | . | . | . | . | . | . | /
Cc1ccnc(NS(=O)(=O)c2ccc(NC(=O)c3ccc(N4C(=O)CCC4=O)cc3)cc2)n1 | . | . | 12 | . | . | . | .
O=C(CCC(=O)c1ccc(F)cc1)NCC1(N2CCCCC2)CCCCC1 | / | . | . | . | . | . | .
N#Cc1cccc(C(=O)OCC(=O)N2CCCc3ccccc32)c1 | / | . | 9.2 | . | . | . | .
O=C(CSCc1ccc(Br)cc1)Nc1ccc(S(=O)(=O)N2CCOCC2)cc1 | . | . | . | . | . | . | /
COC(=O)c1ccc(S(=O)(=O)N2CCN(C)CC2)n1C | / | . | . | . | . | . | /
Cc1cc2oc(C(=O)N(Cc3cccs3)C3CCS(=O)(=O)C3)cc(=O)c2cc1Cl (configuration not stated) | / | . | . | . | . | . | /
CN(c1ncc(C(F)(F)F)cc1Cl)N1C(=O)c2cccc(N)c2C1=O | . | . | . | . | . | . | /
O=C(CSc1nnc(-c2ccccc2)o1)NC1CCS(=O)(=O)C1 (configuration not stated) | . | . | . | . | . | . | .
C=C(C)CSc1nnc(-c2ccc(OC)c(OC)c2)n1N | . | . | 8.7 | . | . | . | .
CCOC(=O)CCCNC(=O)COC(=O)CCC(=O)c1ccc(F)cc1 | . | . | . | . | . | . | .
CCOc1ccc2c(c1)nc(NCCCO)n2Cc1ccccc1 | / | . | . | . | . | . | /
CCOc1ccc(C2C(C#N)=C(N)SC(N)=C2C#N)c(OCC)c1 | . | . | 12 | . | . | . | .
Cc1ccc(C(=O)C2CCOC(C)(C)C2)cc1 (configuration not stated) | . | . | 12 | . | . | . | .
CSCC[C@H](NC(=O)COc1ccc(Cl)cc1)C(=O)N1CCC2(CC1)NCCc1[nH]cnc12 | . | . | . | . | . | . | /
O=C(Nc1ccc(F)cc1Cl)c1ccc2c(=O)n3c(nc2c1)CCC3 | / | . | 11 | . | . | . | .
CCc1ccccc1N(C)S(=O)(=O)c1ccc2[nH]cc(C(=O)N3CCc4ccccc43)c(=O)c2c1 | . | . | 22 | . | . | . | .
COc1cccc(C2C(C(=O)c3cc4ccccc4o3)=C(O)C(=O)N2CCN(C)C)c1OC (configuration not stated) | / | . | 13 | . | . | . | .
COc1cc2c3c(c1OC)-c1cc4c(cc1CC3(C#N)N(C(=O)c1ccccc1)CC2)OCO4 (configuration not stated) | / | / | . | / | / | / | /
O=c1c2ccccc2sn1-c1cccc(Cl)c1 | / | / | . | / | / | / | .
CCOC(=O)C1=C(C)NC(C)=C(C(=O)OCC)C1C(=O)OCC(=O)N1CCc2ccccc2C1 | . | . | 12 | . | . | . | .
SMILES | NALP1 inh | TIM10 inh | V-ATPase pHluor | tim10-1 inh | NALP3 yeast inh | tim23-1 inh | V-ATPase pH SP
Cc1n[nH]c(=S)n1-c1ccc(Cl)cc1 | . | . | . | . | . | . | .
O=C(Cc1ccsc1)Nc1ccc2c(c1)OCO2 | / | . | . | . | . | . | /
CCCN1CCC(NC(=O)C2CCN(C(C)=O)CC2)CC1 | . | . | . | . | . | . | /
Cc1ccc(C(=O)C(OC(=O)c2cnccn2)c2ccccc2)cc1C (configuration not stated) | . | . | . | . | . | . | /
Cc1ccc2nc(CSc3nc(C)nc4c3oc3ccccc34)[nH]c2c1 | / | . | . | . | . | . | /
O=C(Nc1ccccc1OC(=O)c1ccccc1)c1ccccc1 | / | / | 15 | / | / | / | .
C[C@@H]1CC=C[C@H]2[C@H]1C(=O)N(Cc1ccccc1)[C@H]2c1ccc(C(F)(F)F)cc1 | . | . | . | . | . | . | /
O=C(CSc1nnc(-c2ccccc2)o1)NC1CC1 | / | . | . | . | . | . | .
O=C(CCCN1C(=O)c2cccnc2Oc2ccc(Cl)cc21)N1CCCCC1 | . | . | . | . | . | . | /
CNC(=S)N/N=C/c1ccc(-c2ccc(Cl)c([N+](=O)[O-])c2)o1 | . | . | . | . | . | . | /
Cc1ccc(C)c(SCC(=O)NC2CCS(=O)(=O)C2)c1 (configuration not stated) | / | . | 12 | . | . | . | .
COc1ccc(N2CCN(CCNC(=O)CCC(=O)NNc3nc4ccccc4c4nc(C)nn34)CC2)cc1 | . | . | . | . | . | . | /
O=C(Nc1ccc(N2CCN(C(=O)c3ccco3)CC2)cc1)c1cccc(F)c1 | . | . | . | . | . | . | /
C#CCN1C(=O)S/C(=C\c2cc3c(cc2OC)OCO3)C1=O | . | . | . | . | . | . | /
S=C(N/N=C/c1ccc2c(c1)OCO2)NC1CC2CCC1C2 (configuration not stated) | . | . | . | . | . | . | /
C/C(CC(=O)Nc1ccc(Cl)cc1Cl)=N\NC(=O)c1ccco1 | . | . | . | . | . | . | /
O=C(c1cccnc1)N1CCN(C(=O)c2cccc(Cl)c2)CC1 | . | . | . | . | . | . | /
C=CCn1c(O)c(N=NC(=O)OCC)c2ccccc21 | . | . | . | . | . | . | .
O=S(=O)(c1ccc(F)cc1)N1CCN(CC(O)COCC2CCCO2)CC1 (configuration not stated) | / | . | 9.8 | . | . | . | .
Cc1sc(NC(=O)Cc2ccc3c(c2)OCO3)nc1-c1ccc2c(c1)CCN2C(=O)c1ccc(F)cc1 | . | . | 11 | . | . | . | .
O=C(c1ccc(COc2ccccc2Cl)o1)N1CCOCC1 | . | . | . | . | . | . | /
O=C(COc1ccccc1[N+](=O)[O-])NCC1COc2ccccc2O1 (configuration not stated) | / | . | . | . | . | . | /
CCCNC(=O)COC(=O)CCC(=O)c1ccc(F)cc1 | . | . | . | . | . | . | .
COCCNC(=O)C(c1ccc(C)cc1)N(C(=O)C(=O)NC1CCCC1)c1ccc2c(c1)OCCO2 (configuration not stated) | . | . | . | . | . | . | /
CCOc1ccc(NC(=O)/C(C#N)=C/c2cn(CC(=O)O)c3ccccc23)cc1 | . | . | 7.1 | . | . | . | .
C=CCc1ccc(OCCOCCN(C)C)c(OC)c1 | . | . | 12 | . | . | . | .
CN(C)CCC(=O)N1c2ccccc2Sc2ccc(C(F)(F)F)cc21 | . | . | . | . | . | . | /
O=c1cc(CSc2nc3ccccc3c(=O)[nH]2)c2ccc(O)cc2o1 | . | / | . | / | / | / | /
CCc1nn(CC(=O)N2CCCCCC2)c(=O)c2cc3ccccc3n12 | . | . | 13 | . | . | . | .

Assay outcomes (PubChem BioAssay)
